Experimental data as given in the supplement of paper PMC4723716.

Tested on: Plasmodium falciparum NF54 gametocytes
Test: viability index relative to DMSO control (fraction); higher = less gametocyte killing
Settings: 12.5 µM, incubation time: 72 h
Procedure, shortened: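 P. falciparum NF54 gametocytes at stages I–V were treated with compound at 12.5 µM for 72 hr at 37°C under low oxygen in serum-containing medium (0.50% gametocytemia, 1.25% hematocrit), then stained with MitoTracker Red CMXRos and imaged in serum-free medium containing 500 nM dye. The viability index is the gametocyte particle count divided by the plate mean of solvent-only wells.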

[1] = gametocyte stage: Stage I viability index
[2] = gametocyte stage: Stage II viability index
[3] = gametocyte stage: Stage III viability index
[4] = gametocyte stage: Stage IV viability index
[5] = gametocyte stage: Stage V viability index

Structure (SMILES)	viability index [1]	viability index [2]	viability index [3]	viability index [4]	viability index [5]
CCOc1cc(CNC(C)C(O)c2ccccc2)cc(Cl)c1OCC (stereo not given)	0.137	0.337	0.634	0.729	0.791
O=C(CCc1ccco1)NC1CCN(CC2(c3ccc(Cl)cc3)CCC2)CC1	0.103	0.412	0.854	0.903	1.05
CN(N=O)C1=C(NC2CCCCC2)C(=O)c2ccccc2C1=O	0.00787	0.0183	0.309	0.456	0.234
COc1cc(CNCCc2ccc(Cl)cc2)cc(OC)c1O	0.049	0.44	0.801	1.01	0.896
CCCCCCc1cc(O)c2c3c(c(=O)oc2c1)CCC(C)C3 (stereo not given)	0.291	0.329	0.578	0.608	0.74
Oc1ccc(Br)cc1CN1CCN(Cc2cccc(F)c2)CC1	0.0385	0.0899	0.0787	0.196	0.273
CCOc1c(Cl)cc(CNC(C)C(O)c2ccccc2)cc1OC (stereo not given)	0.0917	0.317	0.584	0.754	1.14
Oc1ccc(Br)cc1CN1CCN(Cc2ccc(Cl)cc2)CC1	0.0201	0.0916	0.422	0.595	0.455
C=CC12CCN(CC1)C(C(O)c1ccnc3ccc(OC)cc13)C2 (stereo not given)	1.08	1.08	1.13	0.976	1.1
CCCc1cc(O)c2c3c(c(=O)oc2c1)CN(C)CC3	0.134	0.296	0.649	0.827	0.637
COc1ccc(CN2CCN(Cc3ccccc3)CC2)c(O)c1	0.0656	0.0974	0.362	0.57	0.494
Oc1ccc(C(=C(Cl)Cl)c2ccc(O)cc2)cc1	0.596	0.301	0.741	0.756	0.584
